# Source: PubChem BioAssay (EPA / NIEHS)
# Inconclusive results are not listed. Calls of active or inactive are those of the source. The calls were made as follows: active = hit-call score of the fitted dose curve at least 0.9, where 1 is the maximum; inconclusive = response in the unintended direction; inactive = score below 0.9.
# Assay: STM_H9_NormalizedViability: Cytotoxicity Assessment at 120 hours in the Stemina devTOX quickPredict H9 human embryonic stem cell (hESC)-based Assay (AID 2283784)
# Method: STM_H9_viability utilizes undifferentiated H9 cells to measure cell viability.STM_H9_NormalizedViability is a component calculated in the STM_H9_viability assay. It measures cell viability using background corrected relative fluorescence units (RFU) value from the CellTiterFluor Assay normalized to the value of the 0.1% DMSO neutral control treatment (by 96-well plate)Data from the assay component STM_H9_Viability was analyzed at the assay endpoint STM_H9_Viability_Norm in the positive analysis fitting direction relative to DMSO as the negative control and baseline of activity. Using a type of viability reporter, loss-of-signal activity can be used to understand viability.
# H9 hESCs maintained in a pluripotent state were exposed to test compound for 72h with chemical replenishment with media replacement every 24h. Cell-conditioned media from the final 24-h treatment period was collected for analysis of the targeted biomarker, and cell viability of the corresponding cell layer was assessed. The chemical library was tested in blinded fashion. Each test plate included 1uM Methotrexate (MTX; Selleck Chemicals, Houston, Texas) as a positive reference, 5 nM MTX as a negative reference, 0.1% DMSO as the neutral (vehicle) control, and sample-level media blanks.H9 cell-conditioned media from the final 24-h treatment period was collected for analysis of the targeted biomarker and cell viability was measured from the corresponding cell layer. Cell viability was measured using the CellTiter-Fluor assay (Promega, Madison, Wisconsin) based on proteolytic cleavage of a substrate to fluorescent signal proportional to the number of living cells. The cell viability Relative Fluorescence Unit (RFU) was background corrected and normalized to mean RFU of the neutral control (0.1% DMSO). The collected H9-cell-conditioned media samples were processed for targeted biomarker analysis as described (Palmer et al., 2013). Briefly, spent media samples were deproteinized (40% acetonitrile) and processed for UPLC-HRMS. Data acquisition was performed using 4 separate UPLC-HRMS systems, consisting of an Agilent 1290 Infinity LC system (Agilent Technologies) interfaced with an Agilent high-resolution mass spectrometer (models G6520A, G6520B, G6530A, and G6224A). A Waters Acquity UPLC BEH Amide column (2.1mm x 50mm, 1.7lm particle size; Waters, Milford, Massachusetts) maintained at 40C was applied for separation of metabolites using a 6.5min solvent gradient with 0.1% formic acid in water and 0.1% formic acid in acetonitrile (1.0ml/min flow rate). Data were acquired using MassHunter Acquisition software (version B 04.00, Agilent Technologies). The extracted ion chromatogram (EIC) areas for ORN, CYSS, and their respective spike-in C13-standards were determined using the Agilent MassHunter Quantitative Analysis software, version B.05.00 or newer (Agilent Technologies), and data were normalized as described in Palmer et al. (2017).
SMILES,outcome,AC50
CCSC(=O)N(CC(C)C)CC(C)C,inactive,–
CSC(=O)c1cccc2nnsc12,inactive,–
O=C(c1ccc(O)cc1O)c1ccc(O)cc1O,–,50 µM (active)
CCNc1nc(N)nc(Cl)n1,inactive,–
CC(C)(c1ccc(O)cc1)c1ccc(O)cc1,inactive,–
CCCCC(CC)COC(=O)c1ccccc1C(=O)O (centres undefined),inactive,–
S=C([S-])NCCNC(=S)[S-].[Mn+2],inactive,–
CCCCOC(=O)[C@@H](C)Oc1ccc(Oc2ccc(C(F)(F)F)cn2)cc1,–,73.8 µM (active)
CCOC(=O)C(C)Oc1ccc(Oc2cnc3cc(Cl)ccc3n2)cc1 (centres undefined),inactive,–
CCCCOC(=O)C(C)Oc1ccc(Oc2ccc(C(F)(F)F)cn2)cc1 (centres undefined),inactive,–
O=C(O)C1(C(=O)Nc2ccc(Cl)cc2Cl)CC1,inactive,–
COC(=O)c1ccccc1C(=O)O,inactive,–
N[C@@H](Cc1cc(I)c(Oc2ccc(O)c(I)c2)c(I)c1)C(=O)O,inactive,–
S=C(S)NCCNC(=S)S.[Mn+2].[S-]C([S-])=NCCN=C([S-])[S-].[Zn+2],inactive,–
C#CCOC(=O)[C@@H](C)Oc1ccc(Oc2ncc(Cl)cc2F)cc1,–,76 µM (active)
OB(O)O,inactive,–
N#CSCSc1nc2ccccc2s1,–,17.3 µM (active)
CN(C)C(=O)Nc1ccc(Cl)c(Cl)c1,inactive,–
CC(C)(C)[C@@H](O)[C@@H](Cc1ccc(Cl)cc1)n1cncn1,inactive,–
CCCCCOC(=O)COc1cc(N2C(=O)C3=C(CCCC3)C2=O)c(F)cc1Cl,inactive,–
Cc1nn(C)c(Oc2ccccc2)c1C=NOCc1ccc(C(=O)OC(C)(C)C)cc1,–,0.0346 µM (active)
COC(=O)CSc1cc(N=c2sc(=O)n3n2CCCC3)c(F)cc1Cl,–,89.5 µM (active)
CCN(Cc1c(F)cccc1Cl)c1c([N+](=O)[O-])cc(C(F)(F)F)cc1[N+](=O)[O-],–,50 µM (active)
CC(C)CCCCCCc1ccc(O)cc1,–,81.2 µM (active)
C=CCOC(Cn1ccnc1)c1ccc(Cl)cc1Cl (centres undefined),inactive,–
CCCN(CCC)c1c([N+](=O)[O-])cc(C(F)(F)F)c(N)c1[N+](=O)[O-],inactive,–
Oc1ccc(C(c2ccc(O)cc2)C(Cl)(Cl)Cl)cc1,inactive,–
C[C@]12C[C@H](O)[C@H]3[C@@H](CCC4=CC(=O)CC[C@@]43C)[C@@H]1CC[C@@H]2C(=O)CO,–,80 µM (active)
COC(=O)c1ccc(I)cc1S(=O)(=O)NC(=O)Nc1nc(C)nc(OC)n1,inactive,–
